Measured values published in PubChem BioAssay AID652013 (National Center for Advancing Translational Sciences (NCATS), 2013).
Values joined by “and” are separate entries in the source; they are usually repeats but may differ in a detail not shown here. Equal values may be shown once.

Experiment: qHTS of Nrf2 Activators: Hit Validation in NQO-1 Induction Assay
Details: Hepa1c1c7 cells, NQO1 mRNA qPCR, 24 h; at 1 µM; active compounds read high;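 active = relative NQO1 transcription at 1 µM of 250% or more; inconclusive = relative NQO1 transcription between 200% and 250%; inactive = relative NQO1 transcription under 200%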
Source text: Many diseases have some form of oxidative stress injury and ties to inflammation, causing a host of problems for the patient. The antioxidant response element (ARE) plays an important role in alleviating the harmful effects of oxidative stress. The antioxidant response element (ARE) is a transcriptional regulatory element involved in the activation of genes coding for a number of antioxidant proteins and detoxifying enzymes. These enzymes work in concert to protect tissues from oxidative insults and chemical toxicities in human hepatocytes and immune cells. The protective effects of ARE activation are primarily triggered through Nrf2 (NF-E2-related factor) binding to and activating AREs. It is known that Nrf2 controls the production of over 250 antioxidant and detoxification proteins (Hu et al., 2006), thereby protecting tissues by increasing cellular antioxidant content and suppressing inflammatory signaling pathways. The transcription factor Nrf2 is a central link between oxidative chemicals, such as phenolic antioxidants and electrophilic compounds, and the activation of ARE. Nrf2 levels are constitutively low as a consequence of its interaction with Keap1, which targets its degradation (Zipper and Mulcahy, 2002). Electrophiles react with key cysteine residues in Keap1, releasing Nrf2 and allowing its translocation to the nucleus. Once within the nucleus, Nrf2 complexes with coactivators such as p300, and binds to the AREs to induce gene transcription of cytoprotective enzymes, resulting in the prevention of toxicity. Activation of Nrf2 protects tissues by increasing cellular antioxidant content and suppressing inflammatory signaling pathways. Identifying novel and potent Nrf2 activators by using the AREc32 cell line to detect ARE activation by small molecules will lead to the identification and development of probes to study protective pathways in multiple tissues. These specific probes are essential to study the ARE pathway, and eventually to determine whether this pathway does activate genes that could protect against a host of diseases, including cardiovascular diseases, obesity, diabetes, Alzheimer's, and Parkinson's disease. This project's aim is to identify novel and potent Nrf2 activators by using the AREc32 cell line to detect ARE activation by small molecules, which will lead to the identification and development of probes to study the ARE pathway. Compounds that were identified in the primary screen were tested in this secondary assay to assess whether a hit also activates Nrf2 transcription of the target gene NQO-1. NIH Chemical Genomics Center [NCGC] NIH Molecular Libraries Probe Centers Network [MLPCN] MLPCN Grant: DK081461 Assay Submitter (PI): Curtis Klaassen, University of Kansas Medical Center
Hepac1c7 cells were seeded into 24-well plates at a density of 30,000 cells/well in 1 mL complete media per well and cultured overnight to allow attachment. Cells were treated the next day with compounds (1 uM)or positive control for 24 h. Total RNA samples were then isolated by using RNAzol B reagent (Tel-Test, Inc., Friendswood, TX) according to the manufacturer's protocol. Total RNAs were reverse-transcribed into cDNA by High Capacity cDNA Archive Kits (Applied Biosystems, Foster City, CA) and the resulting cDNA was used for real-time PCR analysis using SYBR(R) Green PCR Master Mix in a 7900HT Fast Real-Time PCR System.

Relative NQO1 transcription, inactive:
COc1ccccc1NC(=O)c1cc(Cl)nc2ccccc12 79%
O=C(Nc1ncnc2sc3c(c12)CCC3)c1ccco1 175%
Clc1ccc2c(NCc3ccccn3)ncnc2c1 83%
O=C(Nc1cccc2ncccc12)c1ccc(Cl)cc1 136%
O=C(Nc1ncnc2sc3c(c12)CCCCC3)c1ccco1 163% and 137%
Cc1nc(NCc2ccco2)nc2c1C(=O)CC(C)C2 (stereo not given) 175%
CS(=O)(=O)c1nc(S(=O)(=O)c2ccc(Cl)cc2)c(N2CCOCC2)s1 129%
COc1ccc(NC(=O)c2cc(-c3cccs3)on2)c(OC)c1 129%
COC(=O)c1c(NC(=O)c2ccccc2)sc(C(N)=O)c1C 60%
COc1ccc(NC(=O)c2cc(-c3ccco3)on2)c(OC)c1 75%
